These results are taken from PubChem BioAssay AID1986 (Sanford-Burnham Center for Chemical Genomics, 2009).

The nature of the assay: cell-free HIV fusion peptide-binding blockers – biochemical, uHTS, fluorescence dequenching, primary screen (AID 1986). Particulars: 30 min, stronger effect = higher value.
Where [1] appears, read: measured here: repeat confirmation average inhibition, at 18.6 µM.

The whole screen tested about 290,000 compounds, of which about 890 (0.31%) were called active. No stated cut-off is given here; in the data, active means inhibition mostly above about 52% (no sharp cut-off); inactive means mostly below about 76%. Only a selection was taken, and actives are over-represented in it overall.

Turning to `CCN(CC)c1ccc(/C=C(/C#N)C(=O)NCc2ccccc2)o1`, the inhibition (usually the drop in the measured response relative to a control, in per cent) (at 20 µM) was 128% (inactive). Still for that read-out and setting: under `Cc1cc(C)cc(N(C(C)C(=O)N2CCCC2)S(C)(=O)=O)c1` (stereo unspecified) stands 2.9% (inactive); under `Cc1ccc(-c2cc3c(n2-c2ccc(C(=O)O)cc2)CCCC3=O)cc1`, 9.8% (inactive); under `Cc1cc(C)c(/C=N/n2c(C)cc(C)c(C#N)c2=O)c(C)c1`, -2.5% (inactive). Regarding `O=C(Nc1cc(S(=O)(=O)N2CCCCC2)ccc1O)c1ccccc1NS(=O)(=O)c1ccc(F)cc1`, the inhibition (at 20 µM) is 49.5% (inactive). For `COc1ccc(C2CC(c3c(-c4ccccc4)c4cc(Cl)ccc4[nH]c3=O)=NN2C(=O)CCC(=O)O)cc1` (stereo unspecified), the inhibition (at 20 µM) is 15.1% (inactive). Still for that read-out and setting: under `Cc1ccc(CNCc2ccc3c(c2)OCO3)c(C)c1` stands -1.9% (inactive); under `O=C(O)Cn1c2ccccc2c2ccccc21`, -1% (inactive). The same measure, in the same setting: under `O=C(Cn1c(=O)oc2cc(S(=O)(=O)N3CCCC3)ccc21)N1CCN(C2CCCCC2)CC1` stands 0% (inactive).

On to `CCc1ccc(-n2cccc2/C=C2/C(=N)N3C(=NC2=O)SN=C3S(C)(=O)=O)cc1`, for which the inhibition (at 20 µM) is 74.8% (active).

Consider `O=C(O)CC/C(=C\c1cccc(NC(=O)c2ccccc2Cl)c1)c1nc2ccccc2s1`, for which the inhibition by setting is: (at 20 µM) 64.7% (inactive); under setting [1], 17.1%.

Turning to `N#Cc1c(NC(=O)CSc2nc(N)cc(=O)[nH]2)sc2c1CCCC2`, the inhibition (at 20 µM) is 0.4% (inactive). Regarding `CCOC(=O)c1nnn(-c2nonc2N)c1CN1CCCC1`, the inhibition (at 20 µM) was -0.2% (inactive). The same measure, in the same setting: under `O=C(Nc1cc(C(=O)N2CCCC2)ccc1N1CCCC1)c1ccccc1F` stands 2.6% (inactive); under `O=C(O)CN1C(=O)/C(=C\c2cc([N+](=O)[O-])ccc2OCc2ccccc2Cl)SC1=S`, 68.9% (active). Same read-out and setting: the same measure for `CC(C(=O)N(C)C1CCS(=O)(=O)C1)N1C(=O)/C(=C/c2ccco2)SC1=S` (stereo unspecified): 24.8% (inactive); for `CCC(=O)Oc1ccc2c(C)cc(=O)oc2c1C(=O)c1ccccc1`: 1.8% (inactive); for `O=C(CCl)Nc1ccc(N=Nc2ccccc2)cc1`: -2.8% (inactive).

On to `CCN(CC)c1ccc2c(c1)oc(=O)c1c(Cl)cc(=O)oc12`, for which the inhibition reads like this: (at 20 µM) 106% (active); under setting [1], 164%.

Take `O=C(N/N=C/c1c(F)c(F)c(F)c(F)c1F)c1cccc(S(=O)(=O)N2CCOCC2)c1`: the inhibition (at 20 µM) is 0.1% (inactive). On to `O=C1/C(=C/c2ccco2)Cc2ccccc21`, for which the inhibition (at 20 µM) was 29.3% (inactive). Turning to `CCN1CCN(c2c(/C=C3\SC(=S)N(Cc4ccco4)C3=O)c(C)c(C#N)c(=O)n2C)CC1`, the inhibition (at 20 µM) is 89.4% (active) and the inhibition under setting [1] was 167%.

In the case of `CC1=CC2=NC(=O)/C(=C/c3coc4ccc(Cl)cc4c3=O)C(=N)N2O1`, the inhibition by setting is: (at 20 µM) 99.7% (active); under setting [1], 62.3%. Consider `CCCc1nc(SC)[nH]c(=O)c1C`, for which the inhibition (at 20 µM) was -0.9% (inactive).

On to `O=[N+]([O-])c1sccc1CS(=O)(=O)c1ccccc1`, for which the inhibition (at 20 µM) was -1.5% (inactive).

On to `O=C(Nc1cccc(C(=O)N2CCCCC2)c1)c1ccccc1Br`, for which the inhibition (at 20 µM) was -1.4% (inactive). The same measure, in the same setting: under `C=CCN=C1S/C(=C\c2ccc(N(C)C)cc2)C(=O)N1CC=C` stands 2.1% (inactive). For the molecule `Cc1cc(S(=O)(=O)N2CCCC2)c(C)s1`, for the setting “at 20 µM”, the inhibition is -1.2% (inactive). The same measure, in the same setting: under `Cc1cc(/C=C2/C(=N)N3C(=NC2=O)SN=C3S(C)(=O)=O)c(C)n1-c1ccccc1F` stands 60.2% (active).

`Cc1ccc(C(=O)NCc2ccc3c(c2)OCO3)c(C)c1`: the inhibition (at 20 µM) was 0.4% (inactive). Regarding `COc1ccccc1/C=c1\sc2nc(-c3ccco3)nn2c1=O`, the inhibition (at 20 µM) is 36.3% (inactive). Still for that read-out and setting: the same measure for `CCC(=O)Nc1ccc(-c2nnc(SCc3ccc(C(=O)Nc4nccs4)cc3)n2CC)cc1`: -0.6% (inactive); for `COC(=O)c1ccc(C(=O)OC)c(=O)[nH]1`: -0.4% (inactive); for `N#Cc1ccc(CSc2nnc(NC(=O)CN3C(=O)C4CC=CCC4C3=O)s2)cc1` (stereo unspecified): 6.4% (inactive). Same read-out and setting: under `COc1cccc(/C=C2/C(=O)NN(c3ccccc3)C2=O)c1` stands 15.8% (inactive). Same read-out and setting: the same measure for `CCOCCCNc1nc2c(C)cccn2c(=O)c1/C=C1\SC(=S)N(C(C)CC)C1=O` (stereo unspecified): 94.5% (active); for `CCN(CC)Cc1c(O)ccc2c(-c3ccccc3)cc(=O)oc12`: -2.2% (inactive); for `COc1ccc(OC)c(CNC(=O)CCC(=O)N2Cc3cccc(OC)c3Oc3ncccc32)c1`: 1.2% (inactive). For `CC(C)(C)C(=O)N=C1SC2CS(=O)(=O)CC2N1c1ccc2c(c1)OCO2` (stereo unspecified), under “at 20 µM”, the inhibition was -0.3% (inactive).

Turning to `N#Cc1c(-c2ccccc2)nc(SCC(=O)Nc2ccccc2)[nH]c1=O`, under “at 20 µM”, the inhibition is 22% (inactive). Consider `CCOC(=O)C(=CNc1ccc(C(F)(F)F)cc1Cl)C(=O)OCC`, for which the inhibition (at 20 µM) is 0.9% (inactive). Still for that read-out and setting: under `CN1C(=O)S/C(=C/c2cccn2-c2cccc(C(=O)O)c2)C1=O` stands 1.9% (inactive).

Regarding `COc1ccc(C(=O)NNC(=O)Cc2ccc(Cl)cc2)cc1`, the inhibition (at 20 µM) is 0.6% (inactive).

For the molecule `CCOC(=O)c1oc2ccccc2c1NC(=O)C1CCCCC1`, under “at 20 µM”, the inhibition is 2.3% (inactive).

On to `COc1ccccc1OCCNC(=O)C1CCCCC1`, for which the inhibition (at 20 µM) is -0.2% (inactive). The same measure, in the same setting: the same measure for `Cc1ccc(C(=O)OCC(=O)N(C)C2CCS(=O)(=O)C2)cc1[N+](=O)[O-]` (stereo unspecified): -0.5% (inactive); for `Cc1ccccc1NC(=O)CN1C(=O)S/C(=C\c2cccn2-c2cccc(C(=O)O)c2)C1=O`: -1.1% (inactive).
